# Screening data: PubChem BioAssay, several laboratories
# An excerpt weighted towards active compounds, which were near 11% of everything screened.
# Insulin prom up: MIN6 insulin promoter up-regulation; MIN6 insulin promoter-GFP reporter, high-content imaging; active compounds read high; z-score at 5 µM; actives 0.3% (n = 190,000);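 active = z-score above 3 at 5 µM with at least 500 cells counted in the well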
# Insulin prom inh: TRM-6 insulin promoter activity inhibition | TRM-6 cells (human fetal islet line), insulin promoter-eGFP reporter, imaging; reporter expression induced with tamoxifen | inhibition, % at 2 µM | actives 0.9% (n = 130,000) | AID 1273;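 active = inhibition above the mean plus 3 SD, with well images judged a real hit on visual review, cut at about 60% in these data, passing the limit was not always enough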
# Autophagy HCS: alters autophagy in cells | actives 0.98% (n = 190,000) | calls only at 10 µM (by protocol) | MEF GFP-LC3 puncta imaging; test concentration mostly 10 µM;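 active = percentage of spot-positive cells more than 3 SD above its plate mean, without a fluorescence outlier flag or 80% toxicity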
# L major viab: Leishmania major promastigote growth inhibition. inhibition, % at 10 µM. actives 9% (n = 200,000). Leishmania major promastigotes, resazurin fluorescence viability; in the data active = inhibition above about 50%;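 note: promastigotes grown with compound for 44 hours at 28 °C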
# WT yeast gro inh: growth inhibition of WT yeast, mitochondrial fusion screen; mitochondrial fusion phenotypic screen, WT strain; inhibition, % at 10 µM; actives 2.1% (n = 190,000); AID 1362; in the data active = inhibition above about 58%; tested in S. cerevisiae
# Hits are given with their value; i = inactive; nt = not tested or not shown; + = active, no number.
SMILES,Insulin prom up,Insulin prom inh,Autophagy HCS,L major viab,WT yeast gro inh
O/C(=C\Sc1nnc(Cc2ccccc2)o1)c1ccc(F)cc1,nt,i,i,i,i
COC(=O)c1cccc(Nc2cc(C)nc(-c3ccccc3O)n2)c1,i,nt,i,67,i
O=C(O)c1ccc(N/N=C/c2cn(Cc3ccccc3F)c3ccccc23)cc1,i,nt,nt,nt,nt
Cc1cccc(NC(=S)N(CCN(C)C)Cc2cc3cc(C)cc(C)c3[nH]c2=O)c1,i,i,i,98.2,i
Cc1cccc(CN2C(=O)c3ccccc3Sc3ccc(C(=O)NCCN4CCOCC4)cc32)c1,i,i,i,100,i
O=C(OCCN1CCOCC1)c1ccc2c(c1)OCCO2,i,i,i,i,i
Clc1nc(-c2cccnc2)nc2scc(-c3ccccc3)c12,i,i,i,i,77
O=C(NCc1ccco1)c1ccc(Cn2cc([N+](=O)[O-])cn2)o1,i,i,i,i,i
CN(CC1CCOCC1)C(=O)CC1C(=O)NCCN1Cc1cccc(Oc2ccccc2)c1 (stereo not drawn),i,nt,i,i,i
O=C(CCc1ccccc1)Nc1nnc(-c2ccc3c(c2)OCCO3)o1,i,i,i,70,i
NNC(=O)COc1ccc(C(F)(F)F)cc1,i,nt,i,i,i
CCC(=O)N1c2ccc(C)cc2C2=NNC(=S)NC21O (stereo not drawn),i,nt,i,i,i
N#CCCN(Cc1ccccc1)C(=O)Nc1ccccc1,i,nt,nt,nt,nt
Cc1ccc(-c2nc3ccc(C(=O)O)cc3nc2-c2ccc(C)cc2)cc1,i,i,i,i,i
CC(C)Cn1c(-c2csc(C(C)C)c2)n[nH]c1=S,i,nt,i,i,67
COc1cccc2cc(C(C)N(CCCN3CCOCC3)C(=S)Nc3c(C)cccc3C)oc12 (stereo not drawn),i,i,i,53,i
O=C(NCc1cccnc1)C1CCCN(S(=O)(=O)c2ccccc2)C1 (stereo not drawn),i,i,i,i,i
COc1ccc(C(C)=O)cc1COC(=O)c1cnc(Cl)c(Cl)c1,i,nt,i,i,i
Clc1cccc(CN2CCN(Cc3nc(CCc4ccccc4)no3)CC2)c1,i,nt,i,64,i
C=CCN(Cc1nc(-c2cc(OC)ccc2OC)oc1C)C1CCS(=O)(=O)C1 (stereo not drawn),i,i,i,i,i
CN(C(=O)COC(=O)c1ccc(Cl)cc1N)C1CCS(=O)(=O)C1 (stereo not drawn),i,i,i,i,i
Cc1ccc(NC(=O)COC(=O)[C@H](C)N2C(=O)C3CC=CCC3C2=O)cc1S(=O)(=O)N(C)C (stereo partly drawn),i,i,i,i,i
COc1ccc(CN2C3CCCC2CC(NC(=O)/C=C/c2ccccc2)C3)cc1 (stereo not drawn),i,i,+,87.5,i
COc1ccccc1-n1c(=O)c2c3c(sc2n2c(=S)[nH]nc12)CCC3,nt,i,i,i,i
CSc1cccc(NC(=S)N(Cc2ccc(C)cc2)Cc2cccnc2)c1,i,i,i,i,67
SMILES,Insulin prom up,Insulin prom inh,Autophagy HCS,L major viab,WT yeast gro inh
Cc1ccc(SCCNC(=O)/C=C/c2ccc(Cl)cc2)cc1,i,i,i,51,i
CCOc1nc(NC(=O)NS(=O)(=O)Oc2cccc(Cl)c2)nc(-c2ccccc2)n1,i,78,i,i,i
CC(C)(C)OC(=O)CC[C@@H](C(=O)N1CCN(C(=O)OC(C)(C)C)CC1)n1cc(C(Cc2ccc(O)cc2)NC(=O)OC(C)(C)C)nn1 (stereo partly drawn),i,nt,i,i,i
O=C(Nc1ccccc1)Nc1cccc(Cl)c1,nt,i,i,i,i
O=C(CN1C(=O)C(=O)N(Cc2ccco2)C1=O)NC1CCCCC1,i,i,i,i,i
COc1cc(/C=C(\C#N)c2nc3ccc(C)cc3[nH]2)c([N+](=O)[O-])cc1OC,i,nt,i,98.2,i
CCOc1ccc(C(=O)Nc2cccc(NC(=O)c3cccs3)c2)cc1[N+](=O)[O-],i,i,i,i,i
CCC1COC(c2cccn2Cc2ccccc2Cl)=N1 (stereo not drawn),i,nt,+,i,i
CC1(C)C2CC=C(/C=N/NC(=O)c3ccccc3Br)C1C2 (stereo not drawn),i,nt,i,99.6,i
COc1ccc(NC(=O)N(Cc2cccnc2)Cc2ccccc2Cl)c(OC)c1,nt,nt,i,i,i
Clc1ccc(Cn2ncc3c(N4CCCC4)ncnc32)cc1,i,i,i,i,i
O=C(CSCC(=O)N1CCCCC1)Nc1nc(-c2ccccc2)c(-c2ccccc2)s1,i,i,i,i,60
O=c1c(N2CCOCC2)c(N2CCOCC2)c1=O,3,nt,nt,nt,nt
Cc1ccc(S(=O)(=O)N(C)C)cc1NC(=O)COC(=O)CCC(=O)c1ccc(F)cc1,i,nt,i,i,i
O=C(NCc1cccnc1)c1ccc2c(c1)OCO2,i,nt,i,i,i
CCN(CC)S(=O)(=O)c1cccc(NC(=O)COC(=O)/C=C/c2ccco2)c1,i,i,i,57.3,i
CCOc1ccc(C(=O)N/N=C/c2ccc(-c3ccc(S(=O)(=O)Nc4ncccn4)cc3)o2)cc1,nt,i,i,i,i
Cc1nc(-c2cccc(S(=O)(=O)N3CCCC(C)C3)c2)cs1 (stereo not drawn),i,i,i,i,i
C(=N\N1CCN(Cc2cccc3ccccc23)CC1)/c1ccco1,i,i,+,i,i
CN(C)CCCN1c2ccccc2Sc2ccccc21,nt,i,i,i,i
COc1cc(C=NCC2OCCc3ccccc32)cc(OC)c1 (stereo not drawn),i,i,i,i,i
Cc1cc(C)c2nc(NNC(=O)c3ccc(S(=O)(=O)N4CCCC(C)C4)cc3)sc2c1 (stereo not drawn),i,i,i,98,i
O=C(CCN1C(=O)COc2ccccc21)NCc1cccnc1,i,i,i,i,i
O=C(CNC(=O)c1ccccc1)N/N=C/c1ccc([N+](=O)[O-])s1,nt,i,i,100.5,i
CN(C)C(=O)c1ccc(N/C=C(\C=O)c2nc3ccccc3o2)cc1,i,nt,i,i,i
SMILES,Insulin prom up,Insulin prom inh,Autophagy HCS,L major viab,WT yeast gro inh
Cc1cc([N+](=O)[O-])ccc1-c1ccc(C2Nc3ccccc3C(=O)N2O)o1 (stereo not drawn),nt,i,i,99,i
CCOC(=O)C1CCN(CCC(=O)Nc2ccc(C)cc2)CC1,nt,nt,i,56,i
CC(C)Nc1ccc(C(CC(N)=O)NC(=O)Cc2ccc(Br)cc2)cc1[N+](=O)[O-] (stereo not drawn),i,nt,nt,nt,nt
CCCOC(=O)c1ccc(Oc2cn[nH]c2-c2ccc(OC)cc2O)cc1,i,i,i,85,78
CN(C)c1ccc(NC(=O)COC(=O)c2cc(=O)c3ccccc3o2)cc1,i,67,i,i,i
COc1ccc(-c2nc(N3CCC(C)CC3)[nH]c(=O)c2C#N)cc1,i,71,i,i,i
Cc1cccc(NC(=O)c2ccc(N3CCCCC3)c([N+](=O)[O-])c2)n1,i,nt,i,i,78.1
COc1ccc(CC2(CO)CCN(Cc3ccc4c(c3)CCO4)CC2)cc1,i,nt,i,79,i
O=c1c2c(nc3cc(-c4ccc(Br)cc4)[nH]n13)CCCC2,i,i,i,66.6,i
CCOc1ccc(CN2CCN(C(=O)c3ccccc3)CC2)cc1,i,i,i,i,i
CCc1ccc(CN(C)C(=O)CCc2nnc(Cc3cccc(C)c3)o2)nc1,i,nt,i,i,i
CCS(=O)(=O)C(C)(CCl)C(=O)Nc1ccc(C(=O)OC)cc1 (stereo not drawn),i,nt,nt,nt,nt
CC(C)c1ccc(C2C3=C(CC(C)(C)CC3=O)NC3=C2C(=O)c2ccccc23)cc1 (stereo not drawn),i,nt,i,88.8,i
